These results are taken from PubChem BioAssay (NCATS).

SMILES strings stand for the structures. Records with an inconclusive call do not appear. Calls of active or inactive are those of the source. Calls come from the whole dose curve.

In this assay the target is Atrial natriuretic peptide receptor 1 (Homo sapiens) (UniProt P16066). As to the kind of experiment: Natriuretic polypeptide receptor (hNpr1) antagonism - Pilot CMLD screen (AID 1347052). The settings on record: HEK293 hNpr1 GloSensor cGMP luminescence, ANP-stimulated; series mostly up to 9.22 µM. How it is done: In order to identify small molecular compounds that inhibit the hNpr1 receptor we developed a high-throughput assay to measure inhibition of the guanylate cyclase activity of the receptor. cGMP production was measured using a circular permutated Firefly luciferase (FLuc) enzyme functionally linked to the cGMP binding domain of human phosphodiesterase 5 (GloSensor technology pGS-40F, (Fan, F. et al. 2008). The cGMP-sensor was expressed in human embryonic kidney 293 (HEK-293) cells and FLuc activity was measured after stimulation with hNrp agonist peptide. hNrp agonists activates the receptor's associated guanylyl cyclase (GC) domain producing cGMP which then binds to the GloSensor resulting in FLuc activation, the enzymatic activity of which can be measured as bioluminescence with addition of luciferin substrate.
Atrial natriuretic peptide receptor 1 (Homo sapiens), sequence (P16066 whole entry, looked up, the tested form may be a part): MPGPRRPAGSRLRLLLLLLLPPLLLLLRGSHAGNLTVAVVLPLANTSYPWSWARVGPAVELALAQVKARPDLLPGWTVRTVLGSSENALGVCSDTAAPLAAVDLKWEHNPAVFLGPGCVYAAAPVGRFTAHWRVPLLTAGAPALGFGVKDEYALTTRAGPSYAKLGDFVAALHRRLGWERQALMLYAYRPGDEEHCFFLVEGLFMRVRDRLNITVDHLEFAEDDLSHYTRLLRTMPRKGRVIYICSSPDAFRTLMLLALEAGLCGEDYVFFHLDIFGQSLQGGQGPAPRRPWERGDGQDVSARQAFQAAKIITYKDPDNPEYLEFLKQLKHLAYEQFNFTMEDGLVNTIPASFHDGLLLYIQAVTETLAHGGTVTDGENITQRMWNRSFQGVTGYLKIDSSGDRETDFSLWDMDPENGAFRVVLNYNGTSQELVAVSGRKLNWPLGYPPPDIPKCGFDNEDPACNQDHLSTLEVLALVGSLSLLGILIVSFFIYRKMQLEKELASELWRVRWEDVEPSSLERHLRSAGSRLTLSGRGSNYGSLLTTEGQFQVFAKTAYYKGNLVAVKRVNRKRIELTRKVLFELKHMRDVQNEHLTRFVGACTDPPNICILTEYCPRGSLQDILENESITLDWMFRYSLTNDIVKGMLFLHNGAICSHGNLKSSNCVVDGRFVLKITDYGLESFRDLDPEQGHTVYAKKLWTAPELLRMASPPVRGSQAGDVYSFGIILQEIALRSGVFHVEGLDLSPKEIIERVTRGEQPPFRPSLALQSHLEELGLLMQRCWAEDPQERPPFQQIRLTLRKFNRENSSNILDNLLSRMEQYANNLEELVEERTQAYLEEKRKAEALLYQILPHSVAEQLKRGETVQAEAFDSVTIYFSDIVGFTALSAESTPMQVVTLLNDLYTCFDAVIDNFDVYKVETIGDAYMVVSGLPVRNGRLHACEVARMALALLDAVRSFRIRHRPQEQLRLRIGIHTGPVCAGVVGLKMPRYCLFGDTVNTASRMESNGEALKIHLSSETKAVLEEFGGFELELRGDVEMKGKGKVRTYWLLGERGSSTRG
This assay was initially piloted by testing with a small library of specialty compounds.
PROTOCOL TABLES (as described by Inglese J, Shamu CE and Guy RK. 2007)
SEQUENCE No. (e.g., 1, 2, 3, etc.); […] (e.g., Cells, Incubation, Reagent, etc.); VALUE and DESCRIPTION.
1. Cells. Seed 1500 HEK293 cGMP-sensor cells expressing hNpr1 per well in 4uL into Greiner 1536-well white/solid bottom high base, tissue culture-treated plates.
2. Incubation. Incubate plated cells at 37C in 5% CO2, 95% RH overnight.
3. Reagent. Add 1uL per well GloSensor reagent from Promega (2% final concentration) or CO2 independent media vehicle control to respective columns of Greiner 1536-well plates.
4. Incubation. Incubate plated cells at room temperature for 2 h, protect from light.
5. Compounds. Library compounds and A-71915 control added at 23 nL per well, transferred by Pin Tool.
6. Incubation. Incubate plated cells for 30 min. at room temperature, protect from light.
7. Detector. GloSensor baseline pre-read luminescence measured using CCD-based camera (Viewlux).
8. Compound. Add 1uL of hNppA peptide to 0.1 nM final concentration to stimulate hNpr1 or CO2 independent media as vehicle control.
9. Incubation. Incubate treated cells at room temperature for 20 min., protect from light.
10. Detector. GloSensor post-hNppA luminescence measured using CCD-based camera (Viewlux).
NOTES (numbers refer to Sequence numbers above)
1. HEK293 cells expressing hNpr1 and GIP/pGS-40F grown to 85-95% confluence (48-72 h) in T175 culture flasks (CO2 independent media supplemented with 10% FBS, 1% Pen/Strep antibiotics and 1 ug/mL puromycin). Trypsinize and harvest cells from T175 culture flasks and filter through 40 um cell strainer. Cells counted with Invitrogen Countess (30,000,000 - 50,000,000 cells/flask). Cells diluted to a final concentration of 375 cells/uL in CO2 independent media and a Millipore multidrop used to dispense 1500 cells per well (4uL/well) into 13 1536-well Greiner White/Solid bottom, high base tissue-culture treated (TC) plates and one Aurora 1536-well Black/Clear bottom, low base, TC plate (for visual inspection of cell health throughout the duration of the assay).
2. Cells incubated overnight at ambient temperature, 24 h. at 37C in 95% RH incubator protected from light, covered with metal lid with gas-exchange holes.
3. Prepare GloSensor Reagent (Promega): Reconstitute GloSensor luciferase substrate by adding 8.2mL Hepes buffer to 250mg substrate, mix well, protect from light and stored at -80C. Prepare a fresh 12% GloSensor solution in CO2 independent supplemented plating media (see above). Mix well and store at ambient temperature, protected from light. 1uL 12% GloSensor Luciferase Reagent added (2% final concentration) to respective columns of 13 x 1536-well Greiner plate with BioRaptr, 1uL CO2 independent plating media added to respective columns as vehicle control with BioRaptr.
4. Cells incubated for 2 h. at ambient temperature, protected from light with metal lid with gas-exchange holes.
5. A-71915 stock solution prepared (10 mM in DMSO). […]
For the compound `COC(=O)C1=NN=C(C(=O)OC)[C@@]2(C)c3ccccc3NC12` (some centres not stated), the compound was classed as inactive.

As for `COC(=O)C1C2CC(C)C(c3ccccc32)N1C(=O)C(F)(F)F` (configuration not stated), the outcome was inactive.

In the case of `CCOC(=O)[C@@]12[C@@H]3[C@@H](CCN3C(=O)N[C@H]1c1ccccc1)C2(C)C`, the compound was called inactive.

For `CC(=O)[C@]12C[C@]3(C)CCCN(C(=O)N[C@@H]1c1ccccc1)C32` (some centres not stated), the call was inactive.

Turning to `C=C(C)C(=O)CP(=O)(OCC)OCC`, the outcome was inactive.

With `COC(=O)[C@@H]1[C@@H](c2ccccc2)[C@H]2C(=O)c3c(OC)cc(OC)cc3O[C@@]12c1ccc(OC)cc1`, the compound was called inactive.

With `COC(=O)[C@]12C[C@@H]3CCN(C(=O)N[C@@H]1c1ccccc1)[C@@]32C`, the compound was called inactive.

Consider `CC(=O)[C@]12C[C@@H]3CCN(C(=O)N[C@@H]1c1ccccc1)[C@@]32C`, for which the outcome was inactive.

Regarding `C=C1[C@@H]2CCN3C(=O)N[C@@H](c4ccccc4)[C@@]1(C(=O)OCC)C23` (some centres not stated), the compound was called inactive.

Take `COC(=O)[C@@]1(C=C2c3ccccc3[C@@H](OC)[C@@H]2C)[C@@H]2Oc3ccccc3[C@@H]21`: the compound was classed as inactive.

With `CCOC(=O)[C@@]12C3[C@@H](CCN3C(=O)N[C@@H]1c1ccccc1)[C@@H]2C` (some centres not stated), the compound was called inactive.

In the case of `COC(=O)[C@@]1(C=C2c3ccc(F)cc3[C@@H](OC)[C@@H]2C)[C@@H]2c3ccccc3O[C@@H]21`, the call was inactive.

On to `CCOC(=O)[C@]12C[C@]3(OC)CCN(C(=O)N[C@@H]1c1ccccc1)[C@@H]32`, for which the call was inactive.

For `CCOC(=O)[C@]12C[C@@H]3OCCN(C(=O)N[C@@H]1c1ccccc1)[C@@H]32`, the outcome was inactive.

Turning to `CO[C@@H]1c2ccccc2[C@H]2C(C(=O)O)c3c(n(C)c4ccccc34)[C@H]2[C@H]1C` (some centres not stated), the call was inactive.

Consider `COC(=O)C1=C[C@H]([C@@H](C)[C@H](OC)c2ccccc2Br)[C@H]2[C@H]1c1ccccc1N2C`, for which the call was inactive.

In the case of `CC(=O)[C@@]12C3[C@@H](CCN3C(=O)N[C@H]1c1ccccc1)[C@H]2c1ccccc1` (some centres not stated), the outcome was inactive.

As to `COC(=O)C1=C2CCO[C@@H]2[C@H]2[C@@H](C)[C@H](OC)c3ccccc3[C@H]12`, the outcome was inactive.

Turning to `COC(=O)[C@@]1(C=C[C@@H](C)[C@H](OC)c2ccccc2Br)[C@@H]2Oc3ccccc3[C@@H]21`, the outcome was inactive.

For the compound `CC(=O)[C@]12[C@H](c3ccccc3)[C@@H]3CCN(C(=O)N[C@H]1c1ccccc1)[C@@]32C`, the compound was classed as inactive.

Turning to `COC(=O)C1c2c(n(C)c3ccccc23)[C@H]2[C@@H](C)[C@H](OC)c3ccccc3[C@@H]12` (some centres not stated), the compound was classed as inactive.

Regarding `CCOC(=O)[C@]12C[C@]3(C)CCCN(C(=O)N[C@@H]1c1ccccc1)[C@@H]32`, the call was inactive.

For `CCOC(=O)[C@]12C[C@@H]3CCN(C(=O)N(C(C)=O)[C@@H]1c1ccccc1)[C@@H]32`, the outcome was inactive.

For the compound `COC(=O)[C@@]12Cc3ccccc3[C@H]1C[C@H](C)[C@@H](C)N2C(=O)C(F)(F)F`, the compound was classed as inactive.

Consider `COC(=O)C1(C)C2CC(C)C(c3ccccc32)N1C(=O)C(F)(F)F` (configuration not stated), for which the result was inactive.

As to `CCOC(=O)[C@]12C[C@]3(C)CCN(C(=O)N[C@@H]1c1ccccc1)[C@@H]32`, the compound was classed as inactive.

In the case of `COC(=O)[C@@]1(C=C2c3ccc(F)cc3[C@@H](OC)[C@@H]2C)[C@@H]2Oc3ccccc3[C@@H]21`, the call was inactive.

As for `CCC[C@]12CCN3C(=O)N[C@@H](c4ccccc4)[C@](C(=O)OCC)(C1)[C@H]32`, the result was inactive.

On to `COC(=O)C1=C2CCCO[C@H]2[C@@H]2[C@@H](C)[C@H](OC)c3ccccc3[C@@H]12`, for which the compound was classed as inactive.

On to `COC(=O)C12CC3=CCC4C(=O)N(c5ccccc5)C(=O)C4C3Cc3ccccc3[C@H]1CNC2=O` (some centres not stated), for which the compound was called inactive.

Regarding `CC(=O)[C@]12C[C@@H]3CCCN(C(=O)N[C@@H]1c1ccccc1)[C@@H]32`, the outcome was inactive.

Take `COC(=O)C1=C2CCO[C@H]2[C@@H]2[C@@H](C)[C@H](OC)c3ccccc3[C@@H]12`: the result was inactive.
